Several values for one entry are separate records, joined by “and”; a condition that tells them apart may be missing. Identical values can stand only once. About 83,000 compounds went through this panel and 20% of them were active in at least one assay; those are over-represented in the sample as a whole.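 Activity criterion: percent growth below 10, measured after cells in 96-well plates were exposed to a single compound concentration for 48 hours.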 Activity calls are given as the source filed them.

The experiment relates to MDA-MB-468 breast. The experiment is described as follows: NCI-60 one-dose screen, 48 h (100 = growth as untreated, 0 = no growth, -100 = all killed). To be noted: 10 µM unless noted.
`CCN(CC)CCOc1nc2ccc(OC)cc2c2c1-c1ccc(OC)cc1C2=O`: the growth is 51.9% (inactive).
For `Cn1cc(-c2nc(-c3c[nH]c4ncccc34)cs2)c2cc(F)ccc21` the value was -22.6% (active).
For `O=C(c1c(F)ccc(NS(=O)(=O)N2CC[C@@H](F)C2)c1F)c1c[nH]c2ncc(-c3cnc(C4CC4)nc3)cc12` the value was 54.7% (inactive).
`CC1(C)N=C(N)N=C(N)N1c1ccc(CCCCc2ccccc2)c(Cl)c1`: the growth was -20.8% (active).
In the case of `Cn1ncc2c(=O)nc3c(-c4ccccc4)n[nH]n3c21`, the growth was 101% (inactive).
On to `CC1(C)CC[C@]2(C(=O)Nc3ccccn3)CC[C@]3(C)C(=CC[C@@H]4[C@@]5(C)C/C(=C/c6cccnc6)C(=O)C(C)(C)[C@@H]5CC[C@]43C)[C@H]2C1`, for which the growth was 17.2% (inactive).
Take `CC/C(C)=C(\C)C(=O)O`: the growth was 106% (inactive).
The same measure for `CCCCOc1ccc(/C(C)=N/Nc2cc(C)nc3ccc(Br)cc23)cc1`: 113% (inactive).
As for `O=C(CN1C(=O)S/C(=C\C(Cl)=C\c2ccccc2)C1=O)NC1CCS(=O)(=O)C1` (configuration not stated), the growth was 8.17% (active).
As for `COc1ccc(C(OCC2OC(n3ccc(NC(=O)c4ccccc4)nc3=O)C(O)C2O)(c2ccccc2)c2ccccc2)cc1` (configuration not stated), the growth was 45.9% (inactive).
As to `NS(=O)(=O)c1ccc(NCC(=O)Nc2ccc(-c3nc4ccccc4s3)cc2)cc1`, the growth is 4.26% (active).
On to `CC(=O)N1CCN(CCNC(=O)n2cc(-c3ccncc3)c(-c3cc(O)cc(Cl)c3)n2)CC1`, for which the growth is 32.4% (inactive).
With `CC1CC(C(C)(C)C)C(=O)C(C(C)(C)C)C1` (configuration not stated), the growth is 99.8% (inactive).
Consider `C=C1C(=O)O[C@H]2[C@H]1CC/C(COC(=O)c1cccc3ccccc13)=C\CC[C@@]1(C)O[C@@H]21`, for which the growth is -45.1% (active).
Turning to `CCOC(=O)/C(C#N)=C1/C(=O)Nc2ccccc21`, the growth is 134% (inactive).
Turning to `COc1ccc(C(=O)C2CC2c2ccc(Cl)cc2)cc1` (configuration not stated), the growth is 98.3% (inactive).
Regarding `CCCCNC(=O)Oc1ccc(/C(=C(\C)c2ccc(OC)cc2)c2ccc(OCCN3CCCCC3)cc2)cc1`, the growth was 64.4% (inactive).
Take `COC(=O)[C@]12CC[C@@H](C)[C@H](C)[C@@H]1C1=CC[C@@H]3[C@@]4(C)C[C@@H](O)OC[C@](C)(C=O)C4C(=O)C[C@@]3(C)[C@]1(C)CC2` (some centres not stated): the growth is -0.84% (active).
For the molecule `NC(N)=NS(=O)(=O)c1ccc(Nc2ccc3nnc(-c4ccncc4)n3n2)cc1`, the growth was 96.6% (inactive).
For `O=C(Nc1cc(Cl)cc(Cl)c1)Nc1ccc2oc(=O)ccc2c1` the value was 15.7% (inactive); for `CN1CCN(c2ccc(/C=N/n3cnc4oc(-c5ccccc5)cc4c3=N)cc2)CC1`, 97.6% (inactive); for `CC1=C(CC(=O)c2cccc([N+](=O)[O-])c2)C(=O)c2ccccc2C1=O`, -52.5% (active).
In the case of `COC1CC(N)C2OC(c3ccccc3)OCC2O1` (configuration not stated), the growth was 109% (inactive).
For `COc1ccc(-c2c3c(nn2-c2ccc(N)cc2)CCc2cnoc2-3)cc1OC` the value was 92.8% (inactive).
As for `COc1ccc(/C=C\c2cc(OC)c(OC)c(OC)c2)cc1OC(=O)c1cccc(Cn2cc(CCOC(=O)[C@H](N)Cc3cn(C)c4ccccc34)nn2)c1`, the growth is 13.9% (inactive).
Regarding `O=C(NCCc1ccccn1)OCc1nc2nc(Cl)nc(N3CCOCC3)c2[nH]1`, the growth is 24.9% (inactive).
For `CC(c1ccccn1)C(C)(O)C(C)c1ccccn1` (configuration not stated) the value was 106% (inactive).
The same measure for `CCOC(=O)C1=C(C)NC(C)=C(C(=O)OCC)C1`: 97.7% (inactive) and 86.9% (inactive).
As for `CC/C(=C(/c1ccc(Cl)cc1)c1ccc(OCCN(CC)CC)cc1)c1ccc(OC)cc1`, the growth is 38% (inactive).
Consider `CCNC1=CC(=O)c2ncccc2C1=O`, for which the growth is 43.4% (inactive).
On to `COc1ccc(/C(N)=N/C(N)=N/c2nc3ccccc3s2)cc1`, for which the growth is 24.3% (inactive).
For `O=c1oc2c(cnc3ccccc32)cc1-c1ccsc1` the value was 85.5% (inactive).
`Clc1nccc2c(-c3csc(-c4c[nH]c5ccccc45)n3)c[nH]c12`: the growth was 29.2% (inactive).
As for `CCN1C(=O)N(CC)C2Nn3c(s/c(=C\c4cccc(F)c4)c3=O)=NC21` (configuration not stated), the growth is 17.8% (inactive).
As to `CCOC(=O)N1CCN(c2nc(Nc3cc(C)[nH]n3)c3ccccc3n2)CC1`, the growth was 30.6% (inactive).
On to `Cc1ccc2[nH]c(=O)cc(-n3nncc3Cn3c4ccccc4c4ccccc43)c2c1`, for which the growth is 94.7% (inactive).
For `CCC(C)[C@H](NC(=O)Nc1cc(C(F)(F)F)cc(C(F)(F)F)c1)C(=O)N[C@@H](Cc1cn(C)cn1)C(=O)OC` (some centres not stated) the value was -74.1% [100 µM] (active).

Values taken from PubChem BioAssay (NCI).
